Reference: PubChem BioAssay (Tox21)
Records with an inconclusive call do not appear. The source made the active and inactive calls. Calls follow the shape of the dose curve; as a rule, active = well fitted curve in the direction sought with a large enough effect in the repeat runs; inconclusive = weak or mixed curves; inactive = no such curve, though single readings can be large; an effect the other way counts as inactive or inconclusive.

Assays:
[1] = A CellTox Green Cytotoxicity Assay to monitor cytotoxicity in HEK293 cells - 40 hour (AID 1224871); also: nearly all actives have a fitted effect of over 45% in size
How it was run: (§1)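 Seeding of HEK293 cells together with cytotoxicity dye preceded a 5 h incubation at 37 C/5% CO2. Test compounds in DMSO were then added and fluorescence monitored across 40 h.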

[2] = qHTS RealTime-Glo MT Cell Viability Assay in HEK293 cells - 16 hour (AID 1224872); also: top concentration of the series differs between compounds; nearly all actives have a fitted effect of over 50% in size
How it was run: (§2)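 Viability tracked continuously by luminescence as live cells reduce a prosubstrate for NanoLuc; HEK293 cells preincubated 5 h, compound-treated at 37 C, and read at 0, 8, 16, 24, 32 and 40 h.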

[3] = qHTS RealTime-Glo MT Cell Viability Assay in HepG2 cells - 8 hour (AID 1224873); also: nearly all actives have a fitted effect of over 55% in size
How it was run: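 HepG2 cells mixed with RealTime-Glo MT reagents (NanoLuc plus cell-permeant prosubstrate) were seeded at 600 cells/well, incubated 5 h at 37 C/5% CO2, then pinned with compounds in DMSO; nonlytic luminescence tracked viability during 40 h treatment.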

[4] = qHTS RealTime-Glo MT Cell Viability Assay in HEK293 cells - 40 hour (AID 1224874); conditions: RealTime-Glo luminescence; max response: stronger effect = lower value; also: nearly all actives have a fitted effect of over 50% in size
How it was run: (§3)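 Tox21 screen in HEK293 using RealTime-Glo MT chemistry, with cells and reagent co-dispensed. Luminescence proportional to viable cell number was captured at intervals during 40 h compound exposure at 37 C.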

[5] = A CellTox Green Cytotoxicity Assay to monitor cytotoxicity in HEK293 cells - 24 hour (AID 1224875); also: series mostly up to about 77 µM; nearly all actives have a fitted effect of over 45% in size
How it was run: as §1

[6] = A CellTox Green Cytotoxicity Assay to monitor cytotoxicity in HepG2 cells - 16 hour (AID 1224876); also: nearly all actives have a fitted effect of over 45% in size
How it was run: (§4)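 Nonlytic assay: viable cells exclude the dye, so fluorescence scales with cell death. HepG2 at 600 cells/well, compounds added after 5 h, signal read across 40 h.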

[7] = qHTS RealTime-Glo MT Cell Viability Assay in HepG2 cells - 32 hour (AID 1224877); also: nearly all actives have a fitted effect of over 55% in size
How it was run: (§5)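 Viability was tracked continuously by NanoLuc luminescence from prosubstrate reduced by living HepG2 cells, at successive time points over 40 h of compound exposure. Cells with reagent were preincubated 5 h at 37 °C before compound addition.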

[8] = A CellTox Green Cytotoxicity Assay to monitor cytotoxicity in HepG2 cells - 40 hour (AID 1224879); also: nearly all actives have a fitted effect of over 40% in size
How it was run: as §4

[9] = qHTS RealTime-Glo MT Cell Viability Assay in HEK293 cells - 0 hour (AID 1224880); also: top concentration of the series differs between compounds; nearly all actives have a fitted effect of over 45% in size
How it was run: as §3

[10] = A CellTox Green Cytotoxicity Assay to monitor cytotoxicity in HEK293 cells - 32 hour (AID 1224881); also: nearly all actives have a fitted effect of over 40% in size
How it was run: as §1

[11] = A CellTox Green Cytotoxicity Assay to monitor cytotoxicity in HepG2 cells - 0 hour (AID 1224882); also: nearly all actives have a fitted effect of over 35% in size
How it was run: as §4

[12] = A CellTox Green Cytotoxicity Assay to monitor cytotoxicity in HepG2 cells - 32 hour (AID 1224883); also: nearly all actives have a fitted effect of over 50% in size
How it was run: as §4

[13] = A CellTox Green Cytotoxicity Assay to monitor cytotoxicity in HEK293 cells - 8 hour (AID 1224884); also: nearly all actives have a fitted effect of over 35% in size
How it was run: as §1

[14] = qHTS RealTime-Glo MT Cell Viability Assay in HepG2 cells - 16 hour (AID 1224885); also: nearly all actives have a fitted effect of over 50% in size
How it was run: as §5

[15] = qHTS RealTime-Glo MT Cell Viability Assay in HEK293 cells - 24 hour (AID 1224886)
How it was run: as §2

[16] = qHTS RealTime-Glo MT Cell Viability Assay in HEK293 cells - 8 hour (AID 1224887)
How it was run: as §3

[17] = A CellTox Green Cytotoxicity Assay to monitor cytotoxicity in HEK293 cells - 16 hour (AID 1224888); also: nearly all actives have a fitted effect of over 35% in size
How it was run: as §1

[18] = qHTS RealTime-Glo MT Cell Viability Assay in HepG2 cells - 0 hour (AID 1224889); also: nearly all actives have a fitted effect of over 50% in size
How it was run: as §5

[19] = A CellTox Green Cytotoxicity Assay to monitor cytotoxicity in HepG2 cells - 8 hour (AID 1224890); also: nearly all actives have a fitted effect of over 45% in size
How it was run: as §4

[20] = A CellTox Green Cytotoxicity Assay to monitor cytotoxicity in HepG2 cells - 24 hour (AID 1224878); also: nearly all actives have a fitted effect of over 45% in size
How it was run: as §4
% is scaled to controls: 0 for no effect and ±100 for the full control effect.

CC(=O)c1ccc2c(c1)Cc1ccccc1-2
inactive: Potency [1] | Potency [2] | outcome [3] | max response [4] -0.213% | outcome [5] | outcome [6] | outcome [7] | Potency [8] | Potency [9] | Potency [10] | outcome [11] | Potency [12] | Potency [13] | outcome [14] | Potency [15] | Potency [16] | outcome [17] | Potency [18] | outcome [19]

BrCc1cccc(Oc2ccccc2)c1
inactive: Potency [1] | Potency [2] | outcome [3] | max response [4] -9.91% | outcome [5] | outcome [6] | outcome [7] | Potency [9] | Potency [10] | outcome [11] | Potency [13] | outcome [14] | Potency [16] | outcome [17] | Potency [18] | outcome [19]

C[Si](C)(C)C
inactive: Potency [1] | Potency [2] | outcome [3] | max response [4] 7.29% | outcome [5] | outcome [6] | outcome [20] | Potency [8] | Potency [9] | Potency [10] | outcome [11] | Potency [12] | Potency [15] | Potency [16] | outcome [17] | Potency [18] | outcome [19]

CCCCCCCCOS(=O)(=O)O
inactive: Potency [1] | Potency [2] | outcome [3] | max response [4] 2.61% | outcome [5] | outcome [6] | outcome [20] | Potency [8] | Potency [9] | Potency [10] | outcome [11] | Potency [12] | Potency [13] | outcome [14] | Potency [15] | Potency [16] | outcome [17] | Potency [18] | outcome [19]

Nc1ccc2cc(S(=O)(=O)O)cc(O)c2c1
inactive: Potency [1] | Potency [2] | outcome [3] | max response [4] 0.478% | outcome [5] | outcome [6] | outcome [7] | outcome [20] | Potency [8] | Potency [10] | outcome [11] | Potency [12] | Potency [13] | Potency [16] | Potency [18] | outcome [19]

O=C(O)Cc1cn(-c2ccccc2)nc1-c1ccc(Cl)cc1
inactive: Potency [1] | Potency [2] | outcome [3] | max response [4] -3.35% | outcome [5] | outcome [6] | outcome [20] | Potency [8] | Potency [9] | Potency [10] | outcome [11] | Potency [12] | Potency [13] | outcome [14] | Potency [15] | Potency [16] | outcome [17] | Potency [18] | outcome [19]

CN(C)C(=O)CNC(=O)Cc1ccccc1
inactive: Potency [1] | Potency [2] | outcome [3] | max response [4] 4.97% | outcome [5] | outcome [6] | outcome [20] | Potency [8] | Potency [9] | Potency [10] | outcome [11] | Potency [12] | Potency [13] | outcome [14] | Potency [15] | Potency [16] | outcome [17] | Potency [18] | outcome [19]

CCCOC(=O)C(C)O (stereo unspecified)
inactive: Potency [1] | Potency [2] | outcome [3] | max response [4] -7.32% | outcome [5] | outcome [6] | outcome [20] | Potency [8] | Potency [9] | Potency [10] | outcome [11] | Potency [12] | Potency [13] | outcome [14] | Potency [15] | Potency [16] | outcome [17] | Potency [18] | outcome [19]

CC(CC=O)CCCC(C)(C)O (stereo unspecified)
inactive: Potency [1] | Potency [2] | outcome [3] | max response [4] 3.36% | outcome [5] | outcome [6] | outcome [20] | Potency [8] | Potency [9] | Potency [10] | outcome [11] | Potency [12] | Potency [13] | outcome [14] | Potency [15] | Potency [16] | outcome [17] | Potency [18] | outcome [19]

CC(C)CCCC(C)(C)O
inactive: Potency [1] | Potency [2] | outcome [3] | max response [4] -4.36% | outcome [5] | outcome [6] | outcome [20] | Potency [8] | Potency [9] | Potency [10] | outcome [11] | Potency [12] | Potency [13] | Potency [15] | Potency [16] | outcome [17] | Potency [18] | outcome [19]

C[C@@H]1O[C@@H](O[C@@H]2[C@@H](O)[C@H](OCCc3ccc(O)c(O)c3)O[C@H](CO[C@@H]3O[C@H](CO)[C@@H](O)[C@H](O)[C@H]3O)[C@H]2OC(=O)/C=C/c2ccc(O)c(O)c2)[C@H](O)[C@H](O)[C@H]1O
inactive: Potency [1] | Potency [2] | outcome [3] | max response [4] -18.6% | outcome [5] | outcome [6] | outcome [7] | outcome [20] | Potency [9] | Potency [10] | outcome [11] | Potency [13] | outcome [14] | Potency [16] | outcome [17] | Potency [18] | outcome [19]

Nc1ncnc(Nc2ccccc2)n1
inactive: Potency [1] | Potency [2] | outcome [3] | max response [4] 3.02% | outcome [5] | outcome [6] | outcome [20] | Potency [8] | Potency [9] | Potency [10] | outcome [11] | Potency [12] | Potency [13] | Potency [16] | outcome [17] | Potency [18] | outcome [19]

CNC(=O)[C@H]1O[C@@H](n2cnc3c(NCc4cc(Cl)ccc4OCc4cc(C)no4)ncnc32)[C@H](O)[C@@H]1N
inactive: Potency [1] | Potency [2] | outcome [3] | max response [4] 0.414% | outcome [5] | outcome [6] | outcome [7] | outcome [20] | Potency [8] | Potency [9] | Potency [10] | Potency [12] | Potency [15] | Potency [16] | outcome [17] | Potency [18] | outcome [19]

CCCCNC1CC(C)(C)NC(C)(C)C1
inactive: Potency [1] | Potency [2] | outcome [3] | max response [4] 10.4% | outcome [5] | outcome [6] | outcome [20] | Potency [8] | Potency [9] | Potency [10] | outcome [11] | Potency [12] | Potency [13] | outcome [14] | Potency [15] | Potency [16] | outcome [17] | Potency [18] | outcome [19]
